Results from PubChem BioAssay (EPA / NIEHS).
Calls of active or inactive are those of the source. Rule for the calls: active = hit-call score of the fitted dose curve at least 0.9, where 1 is the maximum; inactive = score below 0.9.

What follows are compounds tested against Transcription factor Sp1 (Homo sapiens) (UniProt P08047) (assay: ATG_Sp1_CIS: Attagene CIS-FACTORIAL HepG2 Assay for human Specificity Protein 1 (Sp1) (AID 2282961)). Conditions: HepG2 Sp1 cis-reporter transcription, actives raise or lower the signal.
Transcription factor Sp1 (Homo sapiens), sequence (P08047 whole entry, looked up): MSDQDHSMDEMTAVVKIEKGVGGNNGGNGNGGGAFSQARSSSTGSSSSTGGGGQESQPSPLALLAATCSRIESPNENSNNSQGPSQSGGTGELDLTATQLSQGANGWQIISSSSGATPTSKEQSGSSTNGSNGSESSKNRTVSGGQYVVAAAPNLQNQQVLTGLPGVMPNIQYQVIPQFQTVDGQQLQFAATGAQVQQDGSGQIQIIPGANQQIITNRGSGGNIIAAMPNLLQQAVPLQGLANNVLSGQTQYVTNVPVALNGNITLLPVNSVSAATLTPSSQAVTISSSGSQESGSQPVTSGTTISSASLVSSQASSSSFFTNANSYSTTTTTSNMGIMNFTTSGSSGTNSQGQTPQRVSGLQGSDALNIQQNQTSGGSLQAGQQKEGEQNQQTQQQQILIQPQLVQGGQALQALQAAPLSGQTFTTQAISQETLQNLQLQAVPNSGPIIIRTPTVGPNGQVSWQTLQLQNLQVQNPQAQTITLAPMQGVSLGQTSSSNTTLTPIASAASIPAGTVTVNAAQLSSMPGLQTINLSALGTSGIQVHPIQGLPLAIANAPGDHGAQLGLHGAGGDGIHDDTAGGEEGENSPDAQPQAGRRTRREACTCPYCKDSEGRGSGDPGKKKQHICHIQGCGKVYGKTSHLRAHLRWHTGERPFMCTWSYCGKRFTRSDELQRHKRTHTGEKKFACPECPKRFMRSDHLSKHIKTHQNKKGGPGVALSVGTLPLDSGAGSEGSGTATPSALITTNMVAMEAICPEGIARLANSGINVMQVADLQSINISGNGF
Procedure: ATG_CIS is a cell-based, multiplexed-readout assay that uses HepG2, a human liver cell line, with measurements taken at 24 hours after chemical dosing in a 24-well plate.ATG_Sp1_CIS is one of 52 assay component(s) measured or calculated from the ATG_CIS assay. It is designed to make measurements of mRNA induction, a form of inducible reporter, as detected with fluorescence intensity signals by Reverse transcription polymerase chain reaction (RT-PCR) and Capillary electrophoresis technology.Data from the assay component ATG_Sp1_CIS was analyzed into 1 assay endpoint. This assay endpoint, ATG_Sp1_CIS, was analyzed with bidirectional fitting relative to DMSO as the negative control and baseline of activity. Using a type of inducible reporter, measures of mRNA for gain or loss-of-signal activity can be used to understand the reporter gene at the transcription factor-level as they relate to the gene SP1. Furthermore, this assay endpoint can be referred to as a primary readout, because this assay has produced multiple assay endpoints where this one serves a reporter gene function. To generalize the intended target to other relatable targets, this assay endpoint is annotated to the dna binding intended target family, where the subfamily is zinc finger.
Human liver HepG2 cells are transiently transfected with multiple reporter transcription units (MRTUs) in 6-well plates using FuGene 6 reagent (Roche; 3 ml FuGene/1 mg DNA). The MRTU constructs are regulated by a cis-regulating element (promoter). […] A major difference between the CIS and TRANS system is that in CIS activities of endogenous TFs are measured, whereas the TRANS assay evaluates changes in activities of exogenous, chimeric NR-Gal4 proteins. […] At the end of 24 hour incubation, total RNA was isolated using TriZol reagent (Invitrogen). The isolated RNA is then reverse-transcribed using oligo(dT) primer and Mo-MLV reverse transcriptase (Invitrogen) with DNAse I (Ambion) treatment for 30 min. The one-tenth of the produced cDNA was amplified by PCR using Taq DNA polymerase (Invitrogen) and two reporter sequence-specific primers. The PCR products were fluorescently labeled by primer extension with 6-arboxyfluorescein (6-FAM) 5'-labeled reporter sequence-specific primer (2 min at 95 C, 20 s at 68 C and 10 min at 72 C) and these products were digested with 5U of HpaI (New England Biolabs) for 2h at 37 C. The fragments were purified using Qiaquick PCR columns (Qiagen), analyzed on an ABI 3130xL genetic analyzer (Applied Biosystems) with peak positions identified by using a set of X-rhodamine (ROX)-labeled MapMarker1000 molecular weight standards (BioVentures). The raw capillary electrophoresis data was processed using Attagraph software (Attagene).
For `CC(=O)OCCOCCOCCOC(C)=O`, the outcome was “inactive”.
In the case of `Cc1cccc([N+](=O)[O-])c1C`, the outcome is reported as “inactive”.
`C[C@]12C=CC(=O)C=C1CC[C@@H]1[C@@H]2C(=O)C[C@@]2(C)[C@H]1CC[C@]2(O)C(=O)CO` was tested, and the outcome was “inactive”.
For `CC=Cc1ccc(O)c(OC)c1`, the outcome was “inactive”.
For `COc1cc(C=O)ccc1O`, the outcome was “inactive”.
With `Cc1ccc(C)c(O)c1C` the outcome was “inactive”.
`CCCCN(CCCC)CCCC` was tested, and the outcome was “inactive”.
With `COc1cc(/C=C/C(=O)CC(=O)/C=C/c2ccc(O)c(OC)c2)ccc1O` the AC50 was 44.5 µM (active).
With `Oc1ccc2ccccc2c1N=Nc1ccccc1` the outcome was “inactive”.
`CCOc1ccc2c(c1)C(C)=CC(C)(C)N2` was tested, and the AC50 was 78.9 µM (active).
In the case of `CCNc1cccc(C)c1`, the outcome is reported as “inactive”.
In the case of `Cc1cc(=O)[nH]c(=S)[nH]1`, the outcome is reported as “inactive”.
In the case of `CCCCCCCCCCCCCO`, the outcome is reported as “inactive”.
In the case of `COc1ccc2c(c1)c(CC(=O)O)c(C)n2C(=O)c1ccc(Cl)cc1`, the outcome is reported as “inactive”.
In the case of `NCCO`, the outcome is reported as “inactive”.
In the case of `O=C(OCCCCCOC(=O)c1ccccc1)c1ccccc1`, the outcome is reported as “inactive”.
`CCCCCCCCCCCC(=O)OC` was tested, and the outcome was “inactive”.
`CCCCCCOCCO` was tested, and the outcome was “inactive”.
For `Nc1nc(N)c2nc(CNc3ccc(C(=O)N[C@@H](CCC(=O)O)C(=O)O)cc3)cnc2n1`, the outcome was “inactive”.
With `CCc1c(C(=O)NN2CCCCC2)nn(-c2ccc(Cl)cc2Cl)c1-c1ccc(Br)cc1` the outcome was “inactive”.
In the case of `CN1CCCC1=O`, the outcome is reported as “inactive”.
In the case of `CCCCOC(=O)CCCCCCCCC(=O)OCCCC`, the outcome is reported as “inactive”.
In the case of `Cc1ccc(N(C)C)cc1`, the outcome is reported as “inactive”.
`CCOC(=O)CCC(=O)OCC` was tested, and the outcome was “inactive”.
In the case of `COc1ccc(C)cc1N`, the outcome is reported as “inactive”.
With `OC[C@@H](O)[C@@H](O)[C@H](O)[C@H](O)CO` the outcome was “inactive”.
`c1cc(-c2ccncc2)ccn1` was tested, and the outcome was “inactive”.
In the case of `NCC1(Cc2noc(=O)[nH]2)CCCCC1`, the outcome is reported as “inactive”.
For `COc1cc(-c2nc(NC(=O)c3cc4cc(C)cc(C)c4n3CC(=O)O)sc2CCC2CCCCC2)c(OC)cc1Cl`, the AC50 was 2.83 µM (active).
With `Cc1c(C(=O)O)c(O)cc2c1C(=O)c1c(O)c([C@@H]3O[C@H](CO)[C@@H](O)[C@H](O)[C@H]3O)c(O)c(O)c1C2=O` the outcome was “inactive”.
`Cc1ccccc1Cl` was tested, and the outcome was “inactive”.
With `Cc1ccc(C)c(C)c1` the outcome was “inactive”.
`O=C(O)CCCCC(=O)O` was tested, and the outcome was “inactive”.
`FC(F)(F)C(F)(F)C(F)(F)C(F)(F)C(F)(F)C(F)(F)CCI` was tested, and the outcome was “inactive”.
In the case of `CCCc1cc(=O)[nH]c(=S)[nH]1`, the outcome is reported as “inactive”.
For `O=C(N[C@@H](Cc1ccccc1)[C@@H](O)C(=O)N1C[C@@H](O)[C@@H](O)C1)c1cc2cc(Cl)ccc2[nH]1`, the outcome was “inactive”.
`CCCCCCCCCCCCCCCCCC(=O)O` was tested, and the outcome was “inactive”.
`C=CCOC(=O)c1ccccc1C(=O)OCC=C` was tested, and the outcome was “inactive”.
For `O=c1c(O)c(-c2ccc(O)c(O)c2)oc2cc(O)cc(O)c12`, the outcome was “inactive”.
In the case of `CCCCCC(=O)O`, the outcome is reported as “inactive”.
